Measurements from PubChem BioAssay (NCATS).
Values joined by “and” are separate entries in the source; they are usually repeats but may differ in a detail not shown here. Equal entries are not always repeated. Results filed as inconclusive are left out. A structure can be active in one record and inactive in another. Active and inactive are the calls of the source. Calls come from the whole dose curve; as a rule, active = well fitted inhibition curve with a large enough effect; inconclusive = small, poorly fitted or top-dose-only effect; inactive = flat fitted curve, though single readings scatter.

Biological target: Voltage-gated inwardly rectifying potassium channel KCNH2 (Homo sapiens) (UniProt Q12809)
Assay: qHTS Assay for Small Molecule Inhibitors of the Human hERG Channel Activity (AID 588834);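 note: lower thallium flux fluorescence means stronger hERG block; nearly all actives have a fitted effect of over 50% in size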; for activity change, negative = inhibition: top concentration of the series differs between compounds
Conditions: U2OS BacMam hERG, FluxOR thallium flux fluorescence; series mostly up to 46.1 µM; activity change, negative = inhibition: at the top concentration
Outline: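 U2OS cells transduced with hERG via BacMam (MOI ~100), plated 2000/well, loaded with FluxOR thallium dye, compound ~10 min, then stimulation buffer; fluorescence decrease read kinetically; AC50 from Hill fits.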
% is set by controls: 0 for no effect and ±100 for the full control effect; potency is the fitted concentration of half-maximal effect.

Sequence of Voltage-gated inwardly rectifying potassium channel KCNH2 (Homo sapiens) (Q12809 whole entry, looked up): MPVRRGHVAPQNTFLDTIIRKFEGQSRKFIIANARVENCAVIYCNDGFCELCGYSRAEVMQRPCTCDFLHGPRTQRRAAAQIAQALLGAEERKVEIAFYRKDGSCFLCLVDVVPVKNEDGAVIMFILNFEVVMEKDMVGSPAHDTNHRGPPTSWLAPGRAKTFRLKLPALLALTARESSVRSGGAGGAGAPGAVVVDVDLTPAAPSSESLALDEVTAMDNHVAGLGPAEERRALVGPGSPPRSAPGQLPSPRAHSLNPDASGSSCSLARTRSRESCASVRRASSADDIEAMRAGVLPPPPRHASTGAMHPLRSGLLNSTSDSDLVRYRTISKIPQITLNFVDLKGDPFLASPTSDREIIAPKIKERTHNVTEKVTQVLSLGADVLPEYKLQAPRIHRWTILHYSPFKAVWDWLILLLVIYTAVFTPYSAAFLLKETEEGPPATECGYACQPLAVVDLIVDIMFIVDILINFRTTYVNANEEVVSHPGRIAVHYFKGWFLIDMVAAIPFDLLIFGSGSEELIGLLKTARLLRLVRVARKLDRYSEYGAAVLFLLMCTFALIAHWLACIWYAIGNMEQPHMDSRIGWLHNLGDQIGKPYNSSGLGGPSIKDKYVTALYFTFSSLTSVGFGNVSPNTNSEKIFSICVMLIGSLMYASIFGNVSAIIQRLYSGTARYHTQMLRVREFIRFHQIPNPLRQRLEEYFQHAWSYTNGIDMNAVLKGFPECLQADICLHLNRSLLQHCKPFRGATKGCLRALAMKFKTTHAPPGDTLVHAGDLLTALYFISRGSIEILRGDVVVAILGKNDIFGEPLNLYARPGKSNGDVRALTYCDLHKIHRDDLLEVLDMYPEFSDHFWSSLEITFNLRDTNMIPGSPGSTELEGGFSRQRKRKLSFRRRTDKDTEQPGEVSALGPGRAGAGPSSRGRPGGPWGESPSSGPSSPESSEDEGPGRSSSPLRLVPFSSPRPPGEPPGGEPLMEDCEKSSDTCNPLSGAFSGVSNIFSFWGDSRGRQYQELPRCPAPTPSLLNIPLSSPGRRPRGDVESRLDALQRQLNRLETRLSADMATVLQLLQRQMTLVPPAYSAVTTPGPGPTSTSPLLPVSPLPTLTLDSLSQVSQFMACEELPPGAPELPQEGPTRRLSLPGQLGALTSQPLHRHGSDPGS

Which “activity change, negative = inhibition” value does the source give for `O=C(CCNNC(=O)c1ccncc1)NCc1ccccc1` here?
Its value is 6.52% (inactive).

For `NS(=O)(=O)c1cc2c(cc1Cl)NC(C1CC3C=CC1C3)NS2(=O)=O` (stereo not drawn), which Potency is on record?
Its Potency is “inactive”.

How did the “activity change, negative = inhibition” value turn out when `NC(=O)c1ncn([C@@H]2O[C@H](CO)[C@@H](O)[C@H]2O)c1O` was run?
The value was 15.6% (inactive).

How did the Potency turn out when `CCN1CCC[C@H]1CNC(=O)c1c(O)c(Cl)cc(Cl)c1OC` was run?
Its Potency is “inactive and 15.8 µM (active)”.

`Cc1nnc(SCC2=C(C(=O)O)N3C(=O)[C@@H](NC(=O)Cn4cnnn4)[C@H]3SC2)s1` was tested. Which Potency did it give?
The Potency was “inactive”.

How did the Potency turn out when `NC(N)=N/N=C/c1c(Cl)cccc1Cl` was run?
The Potency was 1.41 µM (active).

How did the “activity change, negative = inhibition” value turn out when `O=C(O)CN(CCOCCOCCN(CC(=O)O)CC(=O)O)CC(=O)O` was run?
Its value is 6.29% (inactive).

How did the “activity change, negative = inhibition” value turn out when `CCN1CCc2nc(N)oc2CC1` was run?
Its value is 12.8% (inactive).

`Cc1ccc(Cl)c(Nc2ccccc2C(=O)O)c1Cl` was tested. Which Potency did it give?
The Potency was “inactive”.

For `CN/C(=C\[N+](=O)[O-])NCCSCc1ccc(CN(C)C)o1`, which Potency is on record?
The Potency was “inactive”.

How did the “activity change, negative = inhibition” value turn out when `CSc1ccc(C(=O)c2[nH]c(=O)[nH]c2C)cc1` was run?
Its value is 16.7% (inactive).

How did the Potency turn out when `CNCCC(Oc1ccccc1OC)c1ccccc1` (stereo not drawn) was run?
Its Potency is 12.6 µM (active) and 6.31 µM (active).

How did the Potency turn out when `C=CCc1ccccc1OCC(O)CNC(C)C` (stereo not drawn) was run?
The Potency was “inactive and 11.2 µM (active)”.

With `Cc1nc2ccccn2c(=O)c1CCN1CCC(C(=O)c2ccc(F)cc2)CC1` as the compound, how does the Potency read?
The Potency was 1.12 µM (active) and 4.47 µM (active).

`Cc1ccc(=O)n(-c2ccccc2)c1` was tested. Which “activity change, negative = inhibition” value did it give?
Its value is 7.82% (inactive).

Which “activity change, negative = inhibition” value does the source give for `C[n+]1cc2c3c(ccc2c2ccc4cc5c(cc4c21)OCO5)OCO3` here?
The value was -9.84% (inactive).

For `CC[N+](C)(C)c1cccc(O)c1`, which Potency is on record?
Its Potency is “inactive”.

How did the Potency turn out when `COc1ccc(CCN(C)CCCC(C#N)(c2cc(OC)c(OC)c(OC)c2)C(C)C)cc1OC` (stereo not drawn) was run?
The Potency was 11.2 µM (active) and 2 µM (active).
